Reference: PubChem BioAssay
Several values for one entry are separate records, joined by “and”; a condition that tells them apart may be missing. Equal entries are not always repeated. Some compounds were tested as several samples or in several runs, with calls that do not always agree. Activity calls are given as the source filed them.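 Rule for the calls, unless noted: active = thallium flux through the channel raised or lowered by more than 3 SD from vehicle-only wells, actives on both sides; inactive = the rest.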

Assays:
[1] = stimulators of nuclear beta-catenin in C2C12, primary screen, imaging, WNT3A-conditioned medium, mouse C2C12, NPC library (AID 1117326; in the data active = nuclear beta-catenin stimulation mostly above about 4.2%, no sharp cut-off; inactive = mostly below about 10%); conditions: stronger effect = higher value
[2] = stimulators of insulin release from INS-1E, primary screen, cell-based, 5 mM glucose, NPC library (AID 1117329;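 active = compound raises insulin release from rat beta cells at 5 mM glucose, no numeric limit stated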); conditions: rat INS-1E insulin secretion, at 10 µM, stronger effect = higher value
[3] = growth inhibition of GSK3B-pretreated HCT116 cells – cell-based, CellTiter-Glo, 0.2 to 20 µM (AID 1117336;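 active = compounds lowering colon cancer cell viability after pretreatment blocking the GSK3B kinase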); conditions: HCT116 viability after GSK3B inhibitor, at 20 µM, stronger effect = higher value
[4] = inhibition of endothelial tube formation, primary screen, imaging, VEGF stimulated, CD31 staining, tube area, NPC library (AID 1117340;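 active = compound that reduces growth-factor-driven endothelial tube area in a mixed cell culture, no cutoff stated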); conditions: VEGF-stimulated ADSC/ECFC co-culture, at 10 µM, stronger effect = higher value
[5] = glucagon-like peptide 1 release enhancers, primary assay, NCI-H716 cell line, NPC library (AID 1117341;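 active = compound raises GLP1 secretion from the human gut endocrine cells, with no numeric limit stated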); conditions: NCI-H716 cells, at 10 µM, stronger effect = higher value
[6] = HCT116 colon cancer cell growth inhibition, primary screen, CellTiter-Glo luminescence, NPC library (AID 1117342;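 active = compounds that lower survival of HCT116 colon cancer cells in the luminescence readout, no numeric limit stated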); conditions: at 20 µM (top of the series)
[7] = CellTiter-Glo luminescent readout of SW480 viability loss, NPC library primary (AID 1117343;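 active = compounds that lower viability of the colon cancer cells in the luminescence readout, with no numeric limit stated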); conditions: CellTiter-Glo luminescence; at 20 µM (top of the series)
[8] = decreased DLD-1 cellular survival, CellTiter-Glo luminescent readout, NPC compound collection, primary HTS (AID 1117346;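 active = compounds that lower survival of DLD-1 colon cancer cells in the luminescence readout, no cutoff given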); conditions: DLD-1 viability, CellTiter-Glo luminescence; at 20 µM (top of the series)
[9] = target: 6-phosphogluconate dehydrogenase, decarboxylating (Homo sapiens) (UniProt P52209); experiment: 6PGD enzyme inhibitors, primary screen, biochemical, human, recombinant enzyme, NADPH absorbance (AID 1159550;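 active = at least 20% inhibition of 6-phosphogluconate dehydrogenase activity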); conditions: recombinant 6PGD, NADPH absorbance 341 nm; at 10 µM; stronger effect = higher value
Chain of 6-phosphogluconate dehydrogenase, decarboxylating (Homo sapiens) (P52209 whole entry, looked up): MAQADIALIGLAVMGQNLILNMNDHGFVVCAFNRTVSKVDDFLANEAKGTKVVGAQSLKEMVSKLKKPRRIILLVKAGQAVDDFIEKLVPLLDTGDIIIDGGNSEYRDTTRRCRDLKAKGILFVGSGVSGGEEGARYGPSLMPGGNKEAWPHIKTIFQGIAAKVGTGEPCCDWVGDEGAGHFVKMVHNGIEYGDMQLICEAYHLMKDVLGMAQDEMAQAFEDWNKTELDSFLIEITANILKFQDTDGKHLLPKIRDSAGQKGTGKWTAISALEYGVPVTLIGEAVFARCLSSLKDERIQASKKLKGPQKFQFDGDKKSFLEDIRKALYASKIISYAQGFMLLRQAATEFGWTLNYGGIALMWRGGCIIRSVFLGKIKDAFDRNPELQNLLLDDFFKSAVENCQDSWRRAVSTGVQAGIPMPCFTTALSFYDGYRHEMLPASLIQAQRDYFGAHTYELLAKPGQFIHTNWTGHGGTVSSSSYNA

[10] = differential killing of epithelial or mesenchymal cells, primary screen, imaging, PC-3E GFP, TEM4-18 mCherry, co-culture (AID 1345086;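 active = compounds killing one labelled cell type while sparing the other, by normalised counts and ratio limits, not self-fluorescent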;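 for all read-outs here: cells exposed to compound for 72 h before imaging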;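 for red/green cell ratio (normalised): normalised mesenchymal count divided by normalised epithelial count so high means epithelial killing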); conditions: imaging cell counts, at 1 µM; for red/green cell ratio (normalised): actives lie on both sides, counts scaled to control wells, 1 = unselective
[11] = sensitizers of A549 cells to miR-34 induction, primary screen, imaging, A549 dox-inducible miR-34, nuclei and caspase counts (AID 1347080;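 active = compounds whose cell count with miR-34 switched on is under 0.7 times the count with it off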); conditions: A549 miR-34 inducible, Hoechst nuclei count, 48 h
[12] = survival rescue of mitochondrial mutant cells in low glucose, primary screen, MELAS cybrids, Rieske KO mouse fibroblasts, CellTiter-Glo (AID 1508586;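 active = mean z-score across replicates of 1.96 or higher in either the MELAS or the Rieske mutant cell line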;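 note: z relative to plate mean and SD of compound and empty wells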)
[13] = tested on: F380Y; experiment: modulators of BK channel variants, profiling panel, selectivity assay, cell-based, U2OS BacMam, thallium flux, beta subunits (AID 1259406); conditions: at 30 µM;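 note: initial slope of Thallos dye fluorescence rise after thallium is added; log ratio against the mean of 0.3% DMSO vehicle wells on the same plate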
[14] = tested on: F380Y/beta1; experiment: as above; conditions: at 30 µM
[15] = tested on: F380Y/beta2Delta; experiment: as above; conditions: at 30 µM
[16] = tested on: F380Y/beta4; experiment: as above; conditions: at 30 µM
[17] = target: Calcium-activated potassium channel subunit alpha-1 (Homo sapiens) + Leucine-rich repeat-containing protein 26 (Homo sapiens) (UniProt Q12791+Q2I0M4); experiment: as above; conditions: F380Y/Slo1WT/gamma1, at 30 µM
Chain of Calcium-activated potassium channel subunit alpha-1 (Homo sapiens) + Leucine-rich repeat-containing protein 26 (Homo sapiens) (Q2I0M4 whole entry, looked up, one chain of several): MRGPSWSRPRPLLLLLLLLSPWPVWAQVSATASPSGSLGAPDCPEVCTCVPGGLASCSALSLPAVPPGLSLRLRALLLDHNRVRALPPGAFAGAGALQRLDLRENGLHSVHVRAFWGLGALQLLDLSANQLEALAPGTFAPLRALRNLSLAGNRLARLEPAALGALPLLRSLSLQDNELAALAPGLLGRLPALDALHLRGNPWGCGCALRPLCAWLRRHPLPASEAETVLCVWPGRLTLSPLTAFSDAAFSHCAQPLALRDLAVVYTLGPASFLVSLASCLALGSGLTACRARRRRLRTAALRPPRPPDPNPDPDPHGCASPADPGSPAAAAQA

[18] = tested on: R275C; experiment: as above; conditions: at 30 µM
[19] = tested on: R275C/beta1; experiment: as above; conditions: at 30 µM
[20] = measured here: epithelial PC-3E GFP cell survival
[21] = measured here: mesenchymal TEM4-18 mCherry cell survival
[22] = stronger effect = lower value, cell number ratio, induced over uninduced
[23] = measured here: relative caspase fold change +Dox/-Dox
[24] = measured here: total cells with miR-34 induction, stronger effect = lower value
[25] = measured here: total cells without miR-34 induction
[26] = MELAS cybrid survival, CellTiter-Glo 48 h, stronger effect = higher value
[27] = Rieske KO mouse fibroblast survival, CellTiter-Glo 72 h

C/C=C/C(=O)N(CC)c1ccccc1C
10100 and 13300 and 9700: cell count [11, 25]
inactive: nuclear beta-catenin stimulation ([1]; at 10 µM) 1.7% | insulin secretion stimulation [2] -0.4% | viability decrease [3] -18.4% | tube area decrease [4] 12.7% | GLP1 secretion stimulation [5] -3.7% | inhibition of viability [6] -11.3% | viability decrease (inhibition) [7] 19.5% | viability decrease (inhibition) [8] -26.5% | inhibition [9] -11.5% | red/green cell ratio (normalised) [10] 1.1 | fold change [11, 22] 0.871 and 0.856 and 0.894 | z-score [12, 26] -0.397 and -0.423 | log fold change Tl+ flux [13] 0.0255 | log fold change Tl+ flux [14] -0.0381 | log fold change Tl+ flux [15] -0.0171 | log fold change Tl+ flux [16] -0.00302 | log fold change Tl+ flux [17] 0.0385 | log fold change Tl+ flux [18] -0.0159 | log fold change Tl+ flux [19] -0.0206
0.97: normalised cell number [10, 21]
1.68 and 2.74 and 1.41: fold change [11, 23]
0.88: normalised cell number [10, 20]
-1.25 and -1.17: z-score [12, 27]
0.9%: nuclear beta-catenin stimulation ([1]; stimulation, at 2 µM)
8830 and 11400 and 8670: cell count [11, 24]

Clc1ccc2c(c1)C(N1CCNCC1)=Nc1ccccc1O2
inactive: nuclear beta-catenin stimulation ([1]; at 10 µM) 0.3% | insulin secretion stimulation [2] 16.5% | viability decrease [3] 46.2% | tube area decrease [4] -3.9% | GLP1 secretion stimulation [5] 15.3% | viability decrease (inhibition) [8] 19.2% | inhibition [9] -21.3% | red/green cell ratio (normalised) [10] 1.17 | z-score [12, 26] -0.224 and 0.465 | log fold change Tl+ flux [14] 0.0215 | log fold change Tl+ flux [16] 0.0652 | log fold change Tl+ flux [17] -0.0105 | log fold change Tl+ flux [18] 0.021
0.27: normalised cell number [10, 21]
-0.6%: nuclear beta-catenin stimulation ([1]; stimulation, at 2 µM)
0.449 and -0.479: z-score [12, 27]
active: inhibition of viability [6] 57.3% | viability decrease (inhibition) [7] 90% | log fold change Tl+ flux [13] 0.111 | log fold change Tl+ flux [15] 0.148 | log fold change Tl+ flux [19] 0.123
0.23: normalised cell number [10, 20]

Cc1ccccc1C(OCCN(C)C)c1ccccc1 (configuration not stated)
-0.358 and 0.0536: z-score [12, 27]
0.85: normalised cell number [10, 21]
active: insulin secretion stimulation [2] 39.3%
1.7%: nuclear beta-catenin stimulation ([1]; stimulation, at 2 µM)
inactive: nuclear beta-catenin stimulation ([1]; at 10 µM) 0.6% | viability decrease [3] -86.6% | tube area decrease [4] 2.8% | GLP1 secretion stimulation [5] 2.1% | inhibition of viability [6] 8.67% | viability decrease (inhibition) [7] 45.8% | viability decrease (inhibition) [8] -5% | inhibition [9] 5.27% | red/green cell ratio (normalised) [10] 1.09 | z-score [12, 26] -0.259 and -1.08 | log fold change Tl+ flux [13] 0.0933 and 0.0755 | log fold change Tl+ flux [14] 0.00351 and 0.0509 | log fold change Tl+ flux [15] 0.0734 and 0.0188 | log fold change Tl+ flux [16] 0.102 and 0.0432 | log fold change Tl+ flux [17] -0.00307 and 0.0363 | log fold change Tl+ flux [18] 0.02 and -0.0278 | log fold change Tl+ flux [19] 0.0357 and 0.0895
0.78: normalised cell number [10, 20]

c1ccc2[nH]c(-c3cscn3)nc2c1
1.16: normalised cell number [10, 21]
0.98: normalised cell number [10, 20]
1.4%: nuclear beta-catenin stimulation ([1]; stimulation, at 2 µM)
0.655 and 0.153: z-score [12, 27]
-0.164 (inactive) and 2.01 (active): z-score [12, 26]
inactive: nuclear beta-catenin stimulation ([1]; at 10 µM) 1.5% | insulin secretion stimulation [2] -1.2% | viability decrease [3] -3.75% | tube area decrease [4] 13.1% | GLP1 secretion stimulation [5] 4.2% | inhibition of viability [6] 5.1% | viability decrease (inhibition) [7] -9.9% | viability decrease (inhibition) [8] -17.1% | inhibition [9] 2.18% | red/green cell ratio (normalised) [10] 1.18 | log fold change Tl+ flux [13] -0.0155 | log fold change Tl+ flux [14] -0.00469 | log fold change Tl+ flux [15] -0.00898 | log fold change Tl+ flux [16] 0.0538 | log fold change Tl+ flux [17] 0.048 | log fold change Tl+ flux [18] 0.0284 | log fold change Tl+ flux [19] -0.0377

Cc1ccc(C)c(OCCCC(C)(C)C(=O)O)c1
0.82: normalised cell number [10, 20]
1.2%: nuclear beta-catenin stimulation ([1]; stimulation, at 2 µM)
1.03: normalised cell number [10, 21]
0.636 and -0.228 and 0.576: z-score [12, 27]
inactive: nuclear beta-catenin stimulation ([1]; at 10 µM) 1.3% | insulin secretion stimulation [2] -1% | viability decrease [3] 4.95% | tube area decrease [4] -9.2% | GLP1 secretion stimulation [5] 2.4% | inhibition of viability [6] -1.9% | viability decrease (inhibition) [7] 20.7% | viability decrease (inhibition) [8] 0.75% | inhibition [9] -2.35% | red/green cell ratio (normalised) [10] 1.25 | z-score [12, 26] -0.269 and 0.233 and 0.482 | log fold change Tl+ flux [13] 0.0531 | log fold change Tl+ flux [14] 0.07 | log fold change Tl+ flux [15] 0.0499 | log fold change Tl+ flux [16] 0.0166 | log fold change Tl+ flux [17] 0.0687 | log fold change Tl+ flux [18] 0.0109 | log fold change Tl+ flux [19] 0.0657

COC1=CC(=O)C[C@@H](C)[C@]12Oc1c(Cl)c(OC)cc(OC)c1C2=O
inactive: nuclear beta-catenin stimulation ([1]; at 10 µM) 1.9% | insulin secretion stimulation [2] 6.2% | viability decrease [3] 38.4% | tube area decrease [4] 24.2% | GLP1 secretion stimulation [5] 0.1% | inhibition of viability [6] 43.7% | viability decrease (inhibition) [8] 20% | inhibition [9] 1.41% | red/green cell ratio (normalised) [10] 0.76 | fold change [11, 22] 1.07 and 0.956 and 0.943 | z-score [12, 26] 1.78 | log fold change Tl+ flux [13] 0.00739 | log fold change Tl+ flux [14] -0.046 | log fold change Tl+ flux [15] 0.0194 | log fold change Tl+ flux [16] -0.0398 | log fold change Tl+ flux [17] -0.0624 | log fold change Tl+ flux [18] -0.0442 | log fold change Tl+ flux [19] 0.0145
6100 and 6900 and 8710: cell count [11, 24]
0.726: z-score [12, 27]
active: viability decrease (inhibition) [7] 64.1%
5720 and 7210 and 9240: cell count [11, 25]
2.5 and 0.98 and 2.02: fold change [11, 23]
0.3%: nuclear beta-catenin stimulation ([1]; stimulation, at 2 µM)
1.07: normalised cell number [10, 21]
1.41: normalised cell number [10, 20]

COC(=O)Nc1nc2ccc(C(=O)c3ccccc3)cc2[nH]1
0.29: normalised cell number [10, 21]
0.0815 and 0.438 and 0.923: z-score [12, 27]
42.2%: nuclear beta-catenin stimulation ([1]; stimulation, at 2 µM)
inactive: insulin secretion stimulation [2] -0.3% | viability decrease [3] 10.7% | GLP1 secretion stimulation [5] 2.2% | inhibition [9] 0.811% | red/green cell ratio (normalised) [10] 1.27 | z-score [12, 26] 0.18 and -0.728 and -2.21 | log fold change Tl+ flux [13] -0.0365 | log fold change Tl+ flux [14] 0.0198 | log fold change Tl+ flux [15] -0.00923 | log fold change Tl+ flux [16] -0.0277 | log fold change Tl+ flux [17] 0.00509 | log fold change Tl+ flux [18] -0.00107 | log fold change Tl+ flux [19] 0.00663
active: nuclear beta-catenin stimulation ([1]; at 10 µM) 78.6% | tube area decrease [4] 102% | inhibition of viability [6] 56.4% | viability decrease (inhibition) [7] 27.7% | viability decrease (inhibition) [8] 51.5%
0.23: normalised cell number [10, 20]
